Reference: PubChem BioAssay
The source made the active and inactive calls. Unless noted, how the calls were made is not given here.

How the values were obtained:
[1] = resazurin metabolic signal in HepG2 cells – cell-based, resazurin fluorescence, 24 h, PK04 Diversity Set, profiling panel (AID 1172); details: HepG2 viability, higher = more signal
[2] = budding yeast growth changes without added modifier – OD600, strain BY4716, 24 h, basal condition, primary screen (AID 1173); details: S. cerevisiae BY4716 growth, OD600, 24 h; higher = more signal, called active from +8 up or from −8 down
[3] = viability profiling in MM1S myeloma cells – cell-based, resazurin fluorescence, basal, 24 h, PK04 Diversity Set, profiling panel (AID 1174); details: higher = more signal, called active from +8 up or from −8 down;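 further: MM1S multiple myeloma cell line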
[4] = target: Dihydroorotate dehydrogenase (quinone), mitochondrial (Plasmodium falciparum (isolate 3D7)) (UniProt Q08210); experiment: inhibition of P. falciparum DHODH – biochemical, C-terminal His tag, absorbance 600 nm, primary screen (AID 1175); details: PfDHODH enzyme, DCIP absorbance 600 nm; higher = more signal, called active from +8 up or from −8 down;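 further: recombinant parasite enzyme with a five histidine tag at its C terminus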
[5] = inhibition of PAO1 biofilm formation – strain PAO1, LB-PBS medium, absorbance 600 nm, primary screen (AID 1176); details: P. aeruginosa PAO1 growth/biofilm, A600, 12 h; higher = more signal
[6] = growth modulation of vineyard yeast isolate – strain RM11-1a, OD600, basal, 24 h, primary screen (AID 1177);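 further: cultures grown under basal conditions with no added stressor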; details: S. cerevisiae RM11-1a growth, OD600, 24 h; higher = more signal, called active from +8 up or from −8 down
[7] = growth of efflux-deficient E. coli DRC39 – strain DRC39, OD650, 24 h, E. coli filamentation inducers, primary screen (AID 1178);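 further: growth measured as culture turbidity by optical density at 650 nm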; details: E. coli DRC39 acrAB, higher = more signal, called active from +8 up or from −8 down
[8] = growth of efflux-deficient E. coli DRC39 – strain DRC39, OD650, 48 h, E. coli filamentation inducers, primary screen (AID 1179);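 further: screen aims at cell division blockers that make cells filament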; details: E. coli DRC39 delta-acrAB growth, higher = more signal, called active from +8 up or from −8 down
[9] = viability profiling in RPMI8226 myeloma cells – cell-based, resazurin fluorescence, basal, 24 h, PK04 Diversity Set, profiling panel (AID 1180); details: higher = more signal;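 further: RPMI8826 multiple myeloma cell line at 5000 cells per well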
[10] = target: E3 ubiquitin-protein ligase XIAP (Homo sapiens) (UniProt P98170); experiment: small molecules binding XIAP protein – biophysical, small-molecule microarray, fluorescence 635 nm, primary screen (AID 1181); details: higher = more signal;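 further: score merges 667 nm emission and signal to noise over triplicate slides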
[11] = test system: XIP peptide (Xip251-270) binding; experiment: XIP fragment 251-270 binding compounds – biochemical, small-molecule microarray, fluorescence 635/667 nm, 0.1 µg/mL protein, primary screen (AID 1182); details: fluorescent protein binding, 635 nm, higher = more signal, called active from +8 up or from −8 down
XIP peptide (Xip251-270) = experiment: compounds binding XIP fragment 251-270 – biochemical, small-molecule microarray, fluorescence 635/667 nm, 0.5 µg/mL protein, primary screen (AID 1183); details: fluorescence 635 nm, higher = more signal
[12] = blood-stage malaria parasite viability loss – strain 3D7, DAPI fluorescence, 100 nL, primary screen (AID 1184);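 further: parasites grown inside human red blood cells in medium with human serum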; details: P. falciparum 3D7 growth, 3 d, higher = more signal
[13] = target: Homeobox protein Hox-A13 (Mus musculus) (UniProt Q62424); experiment: disruptors of Hoxa13 oligonucleotide interaction – biochemical, fluorescence polarization, labeled oligonucleotide, primary screen (AID 1185); details: Hoxa13:DNA binding, 15 min, higher = more signal, called active from +8 up or from −8 down
[14] = blockers of DNA damage checkpoint Chk1 activation – imaging, HeLa, hydroxyurea, phospho-Chk1 antibody, percent positive cells, primary screen (AID 1186); details: hydroxyurea-induced phospho-Chk1 immunofluorescence imaging, higher = more signal
[15] = blockers of DNA damage checkpoint Chk1 activation – imaging, HeLa, hydroxyurea, phospho-Chk1 nuclear intensity, primary screen (AID 1187); details: hydroxyurea-induced phospho-Chk1 immunofluorescence imaging, higher = more signal

Sequence of E3 ubiquitin-protein ligase XIAP (Homo sapiens) (P98170 whole entry, looked up, the tested form may be a part): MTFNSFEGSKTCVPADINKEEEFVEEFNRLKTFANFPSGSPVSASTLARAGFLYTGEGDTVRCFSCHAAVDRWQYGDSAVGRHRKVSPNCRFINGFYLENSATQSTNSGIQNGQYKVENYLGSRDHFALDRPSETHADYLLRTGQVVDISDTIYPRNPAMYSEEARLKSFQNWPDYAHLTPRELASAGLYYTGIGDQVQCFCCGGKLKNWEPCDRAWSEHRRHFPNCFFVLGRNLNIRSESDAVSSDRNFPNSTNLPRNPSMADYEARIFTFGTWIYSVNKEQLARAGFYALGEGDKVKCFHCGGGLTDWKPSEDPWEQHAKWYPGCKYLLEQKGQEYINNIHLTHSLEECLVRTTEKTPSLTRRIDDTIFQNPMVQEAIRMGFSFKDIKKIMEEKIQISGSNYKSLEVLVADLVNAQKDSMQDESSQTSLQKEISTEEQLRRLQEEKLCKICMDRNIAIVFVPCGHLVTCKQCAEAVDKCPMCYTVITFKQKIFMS
Sequence of Dihydroorotate dehydrogenase (quinone), mitochondrial (Plasmodium falciparum (isolate 3D7)) (Q08210 whole entry, looked up): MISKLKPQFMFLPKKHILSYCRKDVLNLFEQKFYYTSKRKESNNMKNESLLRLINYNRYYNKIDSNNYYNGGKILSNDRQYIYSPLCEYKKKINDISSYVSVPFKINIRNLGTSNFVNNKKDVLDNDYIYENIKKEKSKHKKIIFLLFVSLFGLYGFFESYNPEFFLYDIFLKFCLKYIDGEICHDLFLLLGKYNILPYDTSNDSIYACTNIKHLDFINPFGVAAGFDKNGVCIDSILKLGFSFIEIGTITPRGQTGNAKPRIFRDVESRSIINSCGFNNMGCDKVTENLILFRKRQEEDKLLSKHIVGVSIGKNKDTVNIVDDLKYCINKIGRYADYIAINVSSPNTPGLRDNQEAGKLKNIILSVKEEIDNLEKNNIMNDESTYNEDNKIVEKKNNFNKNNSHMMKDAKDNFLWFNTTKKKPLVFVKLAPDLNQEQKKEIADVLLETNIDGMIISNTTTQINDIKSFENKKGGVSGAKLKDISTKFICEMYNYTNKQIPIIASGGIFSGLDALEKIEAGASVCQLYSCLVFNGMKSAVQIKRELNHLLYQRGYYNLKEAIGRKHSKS
Sequence of Homeobox protein Hox-A13 (Mus musculus) (Q62424 whole entry, looked up): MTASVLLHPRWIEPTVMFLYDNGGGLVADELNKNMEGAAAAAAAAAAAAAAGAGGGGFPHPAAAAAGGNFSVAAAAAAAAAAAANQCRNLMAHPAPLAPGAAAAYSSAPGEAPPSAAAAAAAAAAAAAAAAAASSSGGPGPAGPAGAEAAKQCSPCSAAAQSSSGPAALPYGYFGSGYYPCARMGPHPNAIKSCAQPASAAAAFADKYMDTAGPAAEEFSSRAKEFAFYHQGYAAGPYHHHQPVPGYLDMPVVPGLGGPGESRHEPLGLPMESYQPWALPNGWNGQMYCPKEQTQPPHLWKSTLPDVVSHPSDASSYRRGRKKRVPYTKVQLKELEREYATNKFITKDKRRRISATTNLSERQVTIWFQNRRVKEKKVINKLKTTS

Row | SMILES | z-score [1] | z-score [2] | z-score [3] | composite z-score [4] | z-score [5] | z-score [6] | z-score [7] | z-score [8] | z-score [9] | composite z-score [10] | composite z-score [11] | composite z-score (XIP peptide (Xip251-270)) | z-score [12] | z-score [13] | z-score [14] | z-score [15]
1 | C=CCNC(=O)[C@@H]1[C@H]2C(=O)O[C@H](c3ccccc3)[C@H](c3ccccc3)N2[C@H](c2ccc(OCCO)cc2)[C@@]12C(=O)N(C(=O)OCCOC)c1ccc(C#CC3=CCCCC3)cc12 | -0.344 | 1.83 (inactive) | -0.897 (inactive) | -1.47 (inactive) | 2.17 (inactive) | 2.57 (inactive) | -0.713 (inactive) | -0.206 (inactive) | -1.66 | -0.426 | 0.0094 (inactive) | 0.659 | -2.19 | 0.713 (inactive) | 0.201 (inactive) | 0.474 (inactive)
2 | C=C(/C(=C/C[C@@H](OC(=O)c1ccncc1)c1ccc(OCCO)cc1)c1cc(C(=O)OC)ccc1OC)C(C)C | 1.54 | 0.542 (inactive) | 0.288 (inactive) | -0.444 (inactive) | 0.224 (inactive) | -0.0338 (inactive) | 0.945 (inactive) | 0.52 (inactive) | 0.352 | -0.0916 | 0.281 (inactive) | 0.309 | -2.78 | -3.5 (inactive) | -0.899 (inactive) | -0.125 (inactive)
3 | CCOC(=CC(=O)OC)CC(O)c1cccc(Cl)c1 (stereo not given) | 0.217 | -8.62 (active) | -0.0412 (inactive) | -1.92 (inactive) | 0.16 (inactive) | -2.91 (inactive) | 0.121 (inactive) | 1.08 (inactive) | 0.404 | -0.0091 | 2.68 (inactive) | 0.893 | -0.368 | -3.53 (inactive) | -0.119 (inactive) | 0.219 (inactive)
4 | COc1c(C)cc(-c2cc3c(c(Cc4ccccc4)n2)[Si](C(C)C)(C(C)C)OC3)cc1C | -0.683 | 1.06 (inactive) | -0.533 (inactive) | -0.0592 (inactive) | 0.055 (inactive) | 0.576 (inactive) | -0.363 (inactive) | -0.779 (inactive) | -0.661 | -0.138 | -0.337 (inactive) | -0.0392 | -2.74 | 0.472 (inactive) | -0.142 (inactive) | 0.135 (inactive)
5 | CCOC(=O)C[C@H]1[C@H](OC(=O)c2ccccc2-c2ccccc2)[C@@H](NC(=O)c2ccc3ccccc3n2)c2cc(OCCCO)ccc2N1C(=O)c1ccc2ccccc2n1 | 0.922 | -1.08 (inactive) | 0.833 (inactive) | -0.431 (inactive) | 0.719 (inactive) | -0.344 (inactive) | 1.33 (inactive) | 1.21 (inactive) | -0.19 | -0.162 | 0.123 (inactive) | 0.309 | -0.456 | -1.53 (inactive) | -0.492 (inactive) | -0.588 (inactive)
6 | Cc1ccc(C(C)CC(O)C2C=CC3C(=O)N(c4ccccc4)C(=O)C3N2Nc2ccc(C(C)C)cc2)o1 (stereo not given) | -1.32 | 0.123 (inactive) | -0.905 (inactive) | 0.824 (inactive) | 1.5 (inactive) | 0.685 (inactive) | -0.751 (inactive) | -0.682 (inactive) | -1.03 | -0.0238 | 0.195 (inactive) | 0.691 | 0.0472 | -3.2 (inactive) | 0.527 (inactive) | 0.482 (inactive)
7 | O=C1O[C@@H](c2ccccc2)[C@@H](c2ccccc2)N2[C@@H](c3ccccc3OCCO)[C@]3(C(=O)Nc4ccc(C#CCCO)cc43)[C@@H](C(=O)N3CCN(c4ncccn4)CC3)[C@H]12 | 0.261 | 1.73 (inactive) | -0.901 (inactive) | 0.286 (inactive) | 0.393 (inactive) | 2.47 (inactive) | 0.245 (inactive) | -0.289 (inactive) | -1.7 | -0.0622 | 0.665 (inactive) | 0.617 | -2.05 | -1.33 (inactive) | -0.0995 (inactive) | 0.113 (inactive)
8 | COc1cc(CO)cc(I)c1O[C@H]1C=C(C(=O)NCCO)C[C@@H](N(Cc2ccc(F)cc2)C(=O)C2CCCO2)[C@@H]1O (stereo not given in full) | 0.266 | -1.96 (inactive) | 0.695 (inactive) | -0.737 (inactive) | 0.507 (inactive) | -0.254 (inactive) | 2.94 (inactive) | 2.03 (inactive) | 0.562 | -0.165 | -0.192 (inactive) | -0.318 | 0.463 | -4.27 (inactive) | 0.36 (inactive) | 0.824 (inactive)
9 | COc1ccc(C(O)C2C=CC3C(=O)N(c4ccccc4)C(=O)C3N2Nc2ccc(C#N)cc2)c2ccccc12 (stereo not given) | -1.47 | -1.74 (inactive) | -0.293 (inactive) | 0.397 (inactive) | 1.55 (inactive) | -0.993 (inactive) | -0.483 (inactive) | 0.161 (inactive) | -0.55 | 0.39 | 1.41 (inactive) | 0.728 | -0.683 | 0.744 (inactive) | -0.294 (inactive) | -0.468 (inactive)
10 | CC(C)C(O)C1C=CC2C(=O)N(C)C(=O)C2N1Nc1ccccc1 (stereo not given) | -0.0778 | -0.411 (inactive) | -0.84 (inactive) | -0.482 (inactive) | 0.931 (inactive) | 0.0222 (inactive) | -0.219 (inactive) | -0.434 (inactive) | -1.29 | 0.0159 | 0.292 (inactive) | 0.655 | 0.771 | -1.81 (inactive) | 0.331 (inactive) | 0.193 (inactive)
